# Reference: article PMC7862700, “An all-to-all approach to the identification of sequence-specific readers for epigenetic DNA modifications on cytosine”
# Assays:
# Experiment in all cases: DAPPL (digital affinity profiling via proximity ligation, sequencing); 10 mM Tris-HCl pH 7.5, 50 mM NaCl, 1 mM DTT, 4% glycerol, room temperature, 30 min; GST-TFs on glutathione beads, 16-mer random dsDNA library, 0.1% formaldehyde crosslink after washing; high values mean tight binding
# FLI1 = target: T1, FLI1 (Homo sapiens, UniProt Q01543 1-452); conditions: protein: recombinant; tags: N-terminal GST; dsDNA, one strand shown
# T1 sequence: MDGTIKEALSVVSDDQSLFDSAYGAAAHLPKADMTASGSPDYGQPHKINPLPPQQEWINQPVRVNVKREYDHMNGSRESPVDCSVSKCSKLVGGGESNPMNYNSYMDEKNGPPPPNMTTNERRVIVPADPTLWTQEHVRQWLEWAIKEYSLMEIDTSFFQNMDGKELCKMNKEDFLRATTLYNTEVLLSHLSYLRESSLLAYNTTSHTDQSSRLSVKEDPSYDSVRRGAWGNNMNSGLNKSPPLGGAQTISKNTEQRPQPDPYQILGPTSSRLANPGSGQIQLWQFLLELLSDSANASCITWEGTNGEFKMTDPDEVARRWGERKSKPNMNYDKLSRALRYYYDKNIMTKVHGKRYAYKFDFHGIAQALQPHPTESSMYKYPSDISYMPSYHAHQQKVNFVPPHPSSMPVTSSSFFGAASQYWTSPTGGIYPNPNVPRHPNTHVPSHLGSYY
# Method in brief: (§1)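 Pools of DNA-barcoded human transcription factors, expressed in yeast as GST fusions on glutathione beads and combined with a tag-only sample, were incubated with 200 nmole of a 16-mer random double-stranded DNA library. Incubation took 30 min at room temperature in Tris/NaCl/DTT/glycerol buffer and was followed by washing, 0.1% formaldehyde crosslinking, proximity ligation (BsaI/T4 ligase, 1 h, 37 °C), PCR amplification and sequencing on an Illumina NextSeq500. Binding signal is the ratio of a hexamer's read frequency for a factor to its frequency for the tag-only sample.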
# ELK1 = target: T2, ELK1 (Homo sapiens, UniProt P19419 1-428); conditions: protein: recombinant; tags: N-terminal GST; dsDNA, one strand shown
# T2 sequence: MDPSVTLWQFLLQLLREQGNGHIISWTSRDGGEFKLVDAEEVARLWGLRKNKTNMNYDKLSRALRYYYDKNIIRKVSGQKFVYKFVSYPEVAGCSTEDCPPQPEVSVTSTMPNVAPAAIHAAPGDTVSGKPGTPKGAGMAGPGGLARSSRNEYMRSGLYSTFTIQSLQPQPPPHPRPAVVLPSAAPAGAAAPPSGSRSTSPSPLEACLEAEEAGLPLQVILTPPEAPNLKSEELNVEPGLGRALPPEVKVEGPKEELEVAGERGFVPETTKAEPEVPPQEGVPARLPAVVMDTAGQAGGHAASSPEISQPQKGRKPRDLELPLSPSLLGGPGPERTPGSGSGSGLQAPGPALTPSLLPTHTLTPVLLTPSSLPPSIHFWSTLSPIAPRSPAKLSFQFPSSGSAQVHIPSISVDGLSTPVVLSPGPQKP
# Method in brief: as §1
# GABPA = target: T3, GABPA (Homo sapiens, UniProt Q06546 1-454); conditions: protein: recombinant; tags: N-terminal GST; dsDNA, one strand shown
# T3 sequence: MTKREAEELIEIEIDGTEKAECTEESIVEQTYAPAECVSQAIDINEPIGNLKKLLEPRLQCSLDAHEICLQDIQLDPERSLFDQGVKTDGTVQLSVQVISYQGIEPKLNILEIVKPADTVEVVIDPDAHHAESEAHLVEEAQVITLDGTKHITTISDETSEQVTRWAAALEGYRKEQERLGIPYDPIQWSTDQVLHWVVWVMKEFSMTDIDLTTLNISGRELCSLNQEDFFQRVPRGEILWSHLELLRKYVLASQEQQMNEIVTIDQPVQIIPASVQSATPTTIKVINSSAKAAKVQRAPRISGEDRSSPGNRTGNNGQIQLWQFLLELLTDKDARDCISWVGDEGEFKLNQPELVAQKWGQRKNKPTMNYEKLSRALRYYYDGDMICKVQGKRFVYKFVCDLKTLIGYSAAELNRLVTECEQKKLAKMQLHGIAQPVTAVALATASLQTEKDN
# Method in brief: as §1
# ERG = target: T4, ERG (Homo sapiens, UniProt P11308 1-479); conditions: protein: recombinant; tags: N-terminal GST; dsDNA, one strand shown
# T4 sequence: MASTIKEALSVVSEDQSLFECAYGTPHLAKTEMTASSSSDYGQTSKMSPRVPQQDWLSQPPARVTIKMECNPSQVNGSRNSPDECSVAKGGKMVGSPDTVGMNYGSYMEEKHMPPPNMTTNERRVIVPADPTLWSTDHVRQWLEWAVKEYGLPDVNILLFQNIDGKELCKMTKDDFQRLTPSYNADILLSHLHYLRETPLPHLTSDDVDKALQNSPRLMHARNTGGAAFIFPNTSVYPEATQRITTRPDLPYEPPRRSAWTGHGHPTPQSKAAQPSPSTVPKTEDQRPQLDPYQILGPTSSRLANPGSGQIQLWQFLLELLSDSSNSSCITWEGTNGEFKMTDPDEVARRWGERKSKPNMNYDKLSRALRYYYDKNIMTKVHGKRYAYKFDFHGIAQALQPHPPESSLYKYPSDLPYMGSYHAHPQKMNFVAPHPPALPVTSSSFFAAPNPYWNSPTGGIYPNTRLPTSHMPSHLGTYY
# Method in brief: as §1
# ELF1 = ELF1 (Homo sapiens, UniProt P32519 1-619); conditions: protein: recombinant; tags: N-terminal GST; dsDNA, one strand shown
# Sequence of ELF1 (P32519 whole entry): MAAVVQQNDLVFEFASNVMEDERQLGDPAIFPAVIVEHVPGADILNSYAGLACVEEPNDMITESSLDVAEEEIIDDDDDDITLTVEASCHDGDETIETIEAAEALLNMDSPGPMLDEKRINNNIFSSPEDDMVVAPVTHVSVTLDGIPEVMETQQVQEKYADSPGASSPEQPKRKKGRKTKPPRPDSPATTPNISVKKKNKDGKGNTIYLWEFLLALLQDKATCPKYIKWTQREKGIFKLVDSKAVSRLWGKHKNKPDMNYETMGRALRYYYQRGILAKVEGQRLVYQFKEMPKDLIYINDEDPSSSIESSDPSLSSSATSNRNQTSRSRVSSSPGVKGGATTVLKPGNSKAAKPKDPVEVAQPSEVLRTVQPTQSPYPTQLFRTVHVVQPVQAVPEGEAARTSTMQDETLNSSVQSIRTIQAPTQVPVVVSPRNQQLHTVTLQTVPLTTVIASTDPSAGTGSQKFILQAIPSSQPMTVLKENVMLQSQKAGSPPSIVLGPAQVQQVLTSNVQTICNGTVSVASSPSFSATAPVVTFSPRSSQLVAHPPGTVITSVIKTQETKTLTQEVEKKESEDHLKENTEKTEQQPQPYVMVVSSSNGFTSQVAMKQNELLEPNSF
# Method in brief: as §1
# EHF = target: T5, EHF (Homo sapiens, UniProt Q9NZC4 1-300); conditions: protein: recombinant; tags: N-terminal GST; dsDNA, one strand shown
# T5 sequence: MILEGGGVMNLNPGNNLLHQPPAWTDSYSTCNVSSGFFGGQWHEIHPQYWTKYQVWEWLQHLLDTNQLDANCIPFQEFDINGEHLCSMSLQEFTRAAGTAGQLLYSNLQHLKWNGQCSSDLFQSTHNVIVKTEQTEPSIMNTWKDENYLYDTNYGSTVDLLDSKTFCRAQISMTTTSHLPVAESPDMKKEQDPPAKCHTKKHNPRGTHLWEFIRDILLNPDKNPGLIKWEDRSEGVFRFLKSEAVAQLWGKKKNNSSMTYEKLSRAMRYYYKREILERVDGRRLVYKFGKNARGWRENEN
# Method in brief: as §1
# SPI1 = SPI1 (Homo sapiens, UniProt P17947 1-270); conditions: protein: recombinant; tags: N-terminal GST; dsDNA, one strand shown
# Method in brief: as §1
# SPIB = SPIB (Homo sapiens, UniProt Q01892 1-262); conditions: protein: recombinant; tags: N-terminal GST; dsDNA, one strand shown
# Sequence of SPIB (Q01892 whole entry): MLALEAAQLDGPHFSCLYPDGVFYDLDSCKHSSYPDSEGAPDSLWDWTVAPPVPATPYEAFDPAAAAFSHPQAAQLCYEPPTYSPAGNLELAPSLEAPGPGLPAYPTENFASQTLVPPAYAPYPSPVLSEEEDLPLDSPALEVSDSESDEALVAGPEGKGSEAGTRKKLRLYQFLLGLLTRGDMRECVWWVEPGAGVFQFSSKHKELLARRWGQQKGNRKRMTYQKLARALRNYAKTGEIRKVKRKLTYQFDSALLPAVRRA
# Method in brief: as §1
# ELK3 = target: T6, ELK3 (Homo sapiens, UniProt P41970 1-407); conditions: protein: recombinant; tags: N-terminal GST; dsDNA, one strand shown
# T6 sequence: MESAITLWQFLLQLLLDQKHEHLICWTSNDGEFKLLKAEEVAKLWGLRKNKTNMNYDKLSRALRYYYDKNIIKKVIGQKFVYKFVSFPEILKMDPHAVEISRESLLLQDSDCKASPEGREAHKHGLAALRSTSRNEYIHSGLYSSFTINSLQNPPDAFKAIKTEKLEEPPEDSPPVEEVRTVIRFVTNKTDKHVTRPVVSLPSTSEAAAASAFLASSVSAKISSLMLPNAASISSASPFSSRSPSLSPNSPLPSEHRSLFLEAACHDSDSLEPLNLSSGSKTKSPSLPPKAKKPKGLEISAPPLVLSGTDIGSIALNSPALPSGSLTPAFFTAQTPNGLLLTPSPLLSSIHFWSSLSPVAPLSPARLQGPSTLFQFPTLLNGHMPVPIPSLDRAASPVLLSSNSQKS
# Method in brief: as §1
# FEV = target: T7, FEV (Homo sapiens, UniProt Q99581 1-238); conditions: protein: recombinant; tags: N-terminal GST; dsDNA, one strand shown
# T7 sequence: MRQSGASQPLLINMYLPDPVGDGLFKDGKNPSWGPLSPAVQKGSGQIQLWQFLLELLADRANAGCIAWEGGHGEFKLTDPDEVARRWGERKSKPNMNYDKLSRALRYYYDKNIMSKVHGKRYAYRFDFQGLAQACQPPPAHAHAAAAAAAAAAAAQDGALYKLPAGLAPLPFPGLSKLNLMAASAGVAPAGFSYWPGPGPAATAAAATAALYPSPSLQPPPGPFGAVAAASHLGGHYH
# Method in brief: as §1
# ETV5 = ETV5 (Homo sapiens, UniProt P41161 1-510); conditions: protein: recombinant; tags: N-terminal GST; dsDNA, one strand shown
# Sequence of ETV5 (P41161 whole entry): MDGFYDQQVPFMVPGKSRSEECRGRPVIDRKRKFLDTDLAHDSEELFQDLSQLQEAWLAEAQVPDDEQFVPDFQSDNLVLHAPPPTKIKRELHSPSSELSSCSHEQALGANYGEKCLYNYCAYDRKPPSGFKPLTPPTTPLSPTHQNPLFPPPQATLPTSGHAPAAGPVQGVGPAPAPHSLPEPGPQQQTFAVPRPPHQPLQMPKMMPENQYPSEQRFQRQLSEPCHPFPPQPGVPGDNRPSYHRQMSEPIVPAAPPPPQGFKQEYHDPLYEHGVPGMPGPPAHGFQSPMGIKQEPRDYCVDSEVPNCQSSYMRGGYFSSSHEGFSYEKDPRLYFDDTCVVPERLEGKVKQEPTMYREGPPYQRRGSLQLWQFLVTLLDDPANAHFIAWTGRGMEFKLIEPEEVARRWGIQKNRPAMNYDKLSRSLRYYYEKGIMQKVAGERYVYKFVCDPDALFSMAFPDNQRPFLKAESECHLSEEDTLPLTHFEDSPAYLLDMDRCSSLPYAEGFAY
# Method in brief: as §1
# HSF1 = HSF1 (Homo sapiens, UniProt Q00613 1-529); conditions: protein: recombinant; tags: N-terminal GST; chain copies: 3; dsDNA, one strand shown
# Sequence of HSF1 (Q00613 whole entry): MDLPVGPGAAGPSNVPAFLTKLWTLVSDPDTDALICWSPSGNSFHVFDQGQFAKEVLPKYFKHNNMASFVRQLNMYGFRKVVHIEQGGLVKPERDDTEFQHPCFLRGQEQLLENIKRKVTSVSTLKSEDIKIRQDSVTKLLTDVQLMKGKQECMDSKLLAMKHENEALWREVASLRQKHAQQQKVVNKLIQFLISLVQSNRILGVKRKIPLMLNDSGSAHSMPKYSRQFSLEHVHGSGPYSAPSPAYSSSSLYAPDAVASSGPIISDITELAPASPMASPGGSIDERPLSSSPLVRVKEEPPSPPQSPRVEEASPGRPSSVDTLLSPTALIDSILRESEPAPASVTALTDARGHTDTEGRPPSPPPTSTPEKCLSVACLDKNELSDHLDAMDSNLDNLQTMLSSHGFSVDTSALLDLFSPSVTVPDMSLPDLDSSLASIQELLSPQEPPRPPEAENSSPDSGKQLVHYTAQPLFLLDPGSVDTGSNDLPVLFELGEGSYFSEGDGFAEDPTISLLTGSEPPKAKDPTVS
# Method in brief: as §1
# SPIC = target: T8, SPIC (Homo sapiens, UniProt Q8N5J4 1-248); conditions: protein: recombinant; tags: N-terminal GST; dsDNA, one strand shown
# T8 sequence: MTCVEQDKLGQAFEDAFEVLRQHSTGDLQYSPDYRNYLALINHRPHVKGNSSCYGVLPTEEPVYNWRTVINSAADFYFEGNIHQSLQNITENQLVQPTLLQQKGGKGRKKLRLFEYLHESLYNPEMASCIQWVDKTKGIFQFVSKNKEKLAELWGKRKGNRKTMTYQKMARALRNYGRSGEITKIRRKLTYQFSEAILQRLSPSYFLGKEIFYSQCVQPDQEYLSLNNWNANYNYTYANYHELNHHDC
# Method in brief: as §1
# ELF4 = ELF4 (Homo sapiens, UniProt Q99607 1-663); conditions: protein: recombinant; tags: N-terminal GST; dsDNA, one strand shown
# Sequence of ELF4 (Q99607 whole entry): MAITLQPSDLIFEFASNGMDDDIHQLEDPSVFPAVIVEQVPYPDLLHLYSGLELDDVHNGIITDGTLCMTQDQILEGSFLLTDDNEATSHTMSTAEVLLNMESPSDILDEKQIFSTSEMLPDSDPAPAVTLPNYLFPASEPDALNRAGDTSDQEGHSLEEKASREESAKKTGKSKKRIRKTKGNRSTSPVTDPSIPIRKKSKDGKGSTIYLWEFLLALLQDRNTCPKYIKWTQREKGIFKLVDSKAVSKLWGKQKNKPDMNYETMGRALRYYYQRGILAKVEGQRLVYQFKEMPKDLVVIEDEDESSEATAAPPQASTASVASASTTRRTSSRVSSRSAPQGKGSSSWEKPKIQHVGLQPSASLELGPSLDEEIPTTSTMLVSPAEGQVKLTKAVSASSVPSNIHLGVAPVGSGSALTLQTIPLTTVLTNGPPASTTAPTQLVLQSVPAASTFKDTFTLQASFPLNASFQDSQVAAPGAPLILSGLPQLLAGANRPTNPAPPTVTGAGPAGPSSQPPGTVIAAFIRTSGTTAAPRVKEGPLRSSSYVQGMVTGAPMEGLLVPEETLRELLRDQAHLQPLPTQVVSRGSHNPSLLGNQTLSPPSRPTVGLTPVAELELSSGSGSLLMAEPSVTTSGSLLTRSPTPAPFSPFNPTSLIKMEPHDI
# Method in brief: as §1
# ELK4 = target: T9, ELK4 (Homo sapiens, UniProt P28324-2 1-405); conditions: protein: recombinant; tags: N-terminal GST; dsDNA, one strand shown
# T9 sequence: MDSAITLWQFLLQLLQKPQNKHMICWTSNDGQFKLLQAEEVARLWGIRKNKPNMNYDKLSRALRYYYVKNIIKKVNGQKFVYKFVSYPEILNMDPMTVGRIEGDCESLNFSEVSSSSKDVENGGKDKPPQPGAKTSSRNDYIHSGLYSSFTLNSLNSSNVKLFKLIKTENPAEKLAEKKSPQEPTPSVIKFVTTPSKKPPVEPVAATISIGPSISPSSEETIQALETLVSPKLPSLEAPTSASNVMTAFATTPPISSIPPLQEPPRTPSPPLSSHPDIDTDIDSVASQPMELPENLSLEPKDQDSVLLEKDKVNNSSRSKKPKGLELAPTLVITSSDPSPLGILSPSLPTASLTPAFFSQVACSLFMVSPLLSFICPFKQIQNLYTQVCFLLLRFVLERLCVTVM
# Method in brief: as §1
# ETV2 = target: T10, ETV2 (Homo sapiens, UniProt O00321 1-342); conditions: protein: recombinant; tags: N-terminal GST; dsDNA, one strand shown
# T10 sequence: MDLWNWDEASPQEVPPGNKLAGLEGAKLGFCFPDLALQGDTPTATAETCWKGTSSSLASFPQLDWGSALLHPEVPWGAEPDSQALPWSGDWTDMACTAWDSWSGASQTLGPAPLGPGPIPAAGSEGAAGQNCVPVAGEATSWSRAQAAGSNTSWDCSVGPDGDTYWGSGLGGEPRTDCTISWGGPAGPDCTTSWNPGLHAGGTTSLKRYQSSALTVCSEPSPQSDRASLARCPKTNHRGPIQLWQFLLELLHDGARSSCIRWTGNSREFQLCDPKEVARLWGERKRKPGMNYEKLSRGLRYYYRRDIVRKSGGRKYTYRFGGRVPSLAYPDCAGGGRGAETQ
# Method in brief: as §1
# ELF3 = target: T11, ELF3 (Homo sapiens, UniProt P78545 1-371); conditions: protein: recombinant; tags: N-terminal GST; dsDNA, one strand shown
# T11 sequence: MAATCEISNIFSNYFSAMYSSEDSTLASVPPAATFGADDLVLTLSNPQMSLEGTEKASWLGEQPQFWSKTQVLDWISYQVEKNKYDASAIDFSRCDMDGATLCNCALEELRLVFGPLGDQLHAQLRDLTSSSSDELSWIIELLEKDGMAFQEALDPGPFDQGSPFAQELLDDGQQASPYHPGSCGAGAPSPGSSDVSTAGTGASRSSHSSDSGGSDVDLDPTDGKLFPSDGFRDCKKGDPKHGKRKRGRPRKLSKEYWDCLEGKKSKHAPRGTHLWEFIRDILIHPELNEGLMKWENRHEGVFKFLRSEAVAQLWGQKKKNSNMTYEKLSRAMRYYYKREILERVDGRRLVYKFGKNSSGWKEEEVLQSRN
# Method in brief: as §1
# CRX = CRX (Homo sapiens, UniProt O43186 1-299); conditions: protein: recombinant; tags: N-terminal GST; dsDNA, one strand shown
# Sequence of CRX (O43186 whole entry): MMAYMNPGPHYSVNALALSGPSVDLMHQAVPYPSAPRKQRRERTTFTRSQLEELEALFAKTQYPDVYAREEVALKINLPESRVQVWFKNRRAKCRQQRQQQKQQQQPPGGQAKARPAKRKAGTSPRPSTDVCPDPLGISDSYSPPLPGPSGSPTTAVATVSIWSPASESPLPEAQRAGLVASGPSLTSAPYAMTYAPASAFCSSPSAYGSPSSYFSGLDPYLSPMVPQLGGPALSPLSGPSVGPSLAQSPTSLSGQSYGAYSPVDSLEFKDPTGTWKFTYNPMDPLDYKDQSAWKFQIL
# Method in brief: as §1
# ETV1 = ETV1 (Homo sapiens, UniProt P50549 1-477); conditions: protein: recombinant; tags: N-terminal GST; dsDNA, one strand shown
# Sequence of ETV1 (P50549 whole entry): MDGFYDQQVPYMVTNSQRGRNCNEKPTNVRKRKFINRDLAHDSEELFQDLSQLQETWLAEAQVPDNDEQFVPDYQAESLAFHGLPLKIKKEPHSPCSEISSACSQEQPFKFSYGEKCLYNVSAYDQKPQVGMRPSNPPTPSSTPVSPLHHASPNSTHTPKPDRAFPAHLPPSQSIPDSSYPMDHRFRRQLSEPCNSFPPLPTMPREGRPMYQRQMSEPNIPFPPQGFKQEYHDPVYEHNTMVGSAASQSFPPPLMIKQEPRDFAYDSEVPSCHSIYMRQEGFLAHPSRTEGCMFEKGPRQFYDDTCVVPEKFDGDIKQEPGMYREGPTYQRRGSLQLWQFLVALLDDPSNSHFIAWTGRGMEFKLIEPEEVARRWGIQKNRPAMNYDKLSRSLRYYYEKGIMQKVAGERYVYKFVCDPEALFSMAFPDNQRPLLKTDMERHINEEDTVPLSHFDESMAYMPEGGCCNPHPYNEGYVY
# Method in brief: as §1
sequence,measurement,setting,value
CGAACC,binding signal,FLI1,"1.1 fold enrichment (6-mer frequency, TF over GST control)"
same,binding signal,ELK1,"1.29 fold enrichment (6-mer frequency, TF over GST control)"
same,binding signal,GABPA,"1.22 fold enrichment (6-mer frequency, TF over GST control)"
same,binding signal,ERG,"1.15 fold enrichment (6-mer frequency, TF over GST control)"
same,binding signal,ELF1,"1.23 fold enrichment (6-mer frequency, TF over GST control)"
same,binding signal,EHF,"1.19 fold enrichment (6-mer frequency, TF over GST control)"
same,binding signal,SPI1,"1.17 fold enrichment (6-mer frequency, TF over GST control)"
same,binding signal,SPIB,"1.13 fold enrichment (6-mer frequency, TF over GST control)"
same,binding signal,ELK3,"1.21 fold enrichment (6-mer frequency, TF over GST control)"
same,binding signal,FEV,"1.24 fold enrichment (6-mer frequency, TF over GST control)"
same,binding signal,ETV5,"1.21 fold enrichment (6-mer frequency, TF over GST control)"
same,binding signal,HSF1,"1.47 fold enrichment (6-mer frequency, TF over GST control)"
same,binding signal,SPIC,"1.23 fold enrichment (6-mer frequency, TF over GST control)"
same,binding signal,ELF4,"1.26 fold enrichment (6-mer frequency, TF over GST control)"
same,binding signal,ELK4,"1.26 fold enrichment (6-mer frequency, TF over GST control)"
same,binding signal,ETV2,"1.2 fold enrichment (6-mer frequency, TF over GST control)"
same,binding signal,ELF3,"1.24 fold enrichment (6-mer frequency, TF over GST control)"
same,binding signal,CRX,"1.02 fold enrichment (6-mer frequency, TF over GST control)"
same,binding signal,ETV1,"1.13 fold enrichment (6-mer frequency, TF over GST control)"
